Assay outcomes from PubChem BioAssay.
HEK293 tox – kills HEK 293 cells; Potency, µM (doses to about 115 µM), for the others: at the highest dose activity change, negative = cytotoxicity, usual class: inhibitors; 94,000 tested, 6.6% active; AID 1345083; HEK 293 viability, ATP luminescence (CellTiter-Glo), 48-72 h; further: nearly all actives have a fitted effect of over 60% in size
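Pintool-delivered compounds were incubated with HEK 293 cells (250 cells/well) at 37 degree Celsius for 48 or 72 hr. ATP-dependent luminescence (CellTiter-Glo) then reported remaining viable cells.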
Luciferase inh – blocks purified firefly luciferase enzyme activity; P08659; purified P. pyralis luciferase, luminescence, biochemical; Potency, µM (top dose mostly 115 µM), hits mostly inhibitors; 76,000 tested, 2.5% active; further: nearly all actives have a fitted effect of over 65% in size
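Cell-free enzyme assay, 10nM P. pyralis luciferase, luciferin and ATP each at 10uM. Inhibition profiled over a 6-point titration, read as luminescence.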
NIH3T3 tox – NIH 3T3 cell cytotoxicity; NIH 3T3 viability, CellTiter-Glo ATP luminescence, 48-72 h; Potency, µM (highest dose often 96.7 µM), for inactives: top-dose activity change, negative = cytotoxicity, usual class: inhibitors; 94,000 tested, 4.3% active; AID 1345082; further: nearly all actives have a fitted effect of over 55% in size
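ATP-dependent luminescence (CellTiter-Glo) served as the viability signal for NIH 3T3 cells treated with compound for 48 or 72 hr at 37 °C.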
hNpr1 antagonist – human Npr1 receptor antagonism | AID 1347048 | 76,000 tested, 1.6% active | Potency, µM (titrated, usually from 46.3 µM), for the others: at the highest dose activity change, negative = inhibition, most hits filed as inhibitors | HEK293 hNpr1 GloSensor cGMP, ANP-stimulated luminescence; calls by dose curve; further: nearly all actives have a fitted effect of over 60% in size
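Compound pre-incubated 30 min at room temperature on GloSensor-loaded HEK293 cells stably carrying hNpr1 and the pGS-40F cGMP biosensor. Stimulation uses hNppA at 0.1 nM final; luminescence is taken at baseline and 20 min post-agonist.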
* = called active by the depositor; i = inactive; ? = inconclusive; . = not tested or not shown; [ ] = remark or other dose. Compounds with a hit are over-represented: about 11% of the library has one in this group of screens. Unless noted, the call rests on the fitted dose curve; in most records, active means well fitted curve in the direction sought with a large enough effect; inconclusive means small, poorly fitted or top-dose-only effect, or another doubt; inactive means no such curve, though single readings can be large; an effect the other way counts as inactive or inconclusive. On the % scale 0 is the no-effect control and ±100 the full control effect; potency means the concentration at half of the fitted maximal effect.

SMILES	HEK293 tox	Luciferase inh	NIH3T3 tox	hNpr1 antagonist
CCN1C(=O)C2(CCN(S(=O)(=O)Cc3ccc(Cl)cc3)CC2)c2ccccc21	35.5µM*	i	25.1µM*	-11.9%
COCCCN(CCC(=O)NCCc1ccccc1)C(=O)c1cc(C)oc1C	?	i	?	-1.8%
Cc1nn2c(c1-c1ccccc1-c1ccccc1)N(Cc1ccc(C(=O)O)s1)CCC2	?	i	-8.9%[138 µM]	1.7%[70.6 µM]
COc1ccc(N2Cc3c(ncnc3N3CCN(C(C)=O)CC3)N(C)CC2=O)cc1	-6.2%	i	2.9%	6.2%
COc1cccc(CN2CCC(Cc3ncc(C)n3Cc3ccccc3)C2)c1 (stereo not given)	44.7µM*	i	35.5µM*	-19.1%
COc1cccc(C(O)c2nc(C(=O)Nc3ccc(OC)c(OC)c3)c(C)o2)c1 (stereo not given)	?	25.1µM*	-23.8%[138 µM]	3.3%[70.6 µM]
COc1ccc(C(=O)N2CCC3(C2)C(=O)N(c2ccccc2)c2ccccc23)cc1 (stereo not given)	?	.	-18.1%	.
O=C(NCc1cc(F)ccc1F)C1CN(S(=O)(=O)c2cccnc2)CC12CCCCC2 (stereo not given)	-24.9%	i	-19.1%	0.1%
O=C(Nc1cccc(Cl)c1)C1CCCN(Cc2cccc(-c3cccs3)c2)C1 (stereo not given)	39.8µM*	.	?	.
O=C(c1ccc(-c2ncc3cnc(C4=CCOCC4)cn23)cc1)N1CCc2ccccc2C1	79.4µM*	i	?	-24.8%[70.6 µM]
COc1ccc(CCNC(=O)c2c(C)noc2-c2ccc3c(c2)OCO3)cc1OC	-26.2%	i	?	-3.1%
COc1ccc(C(=O)N2CCc3ccc(C(=O)NCc4cccc(OC)c4)cc32)cc1	79.4µM*	i	?	2.0%
COc1cc(NC(=O)CCN2CCCCCC2=O)ccc1NC(=O)C(C)(C)C	-0.2%	i	-25.7%	9.6%
O=C(Cc1cccc(Cl)c1)N1CCC(c2nn(-c3ccccc3)c(=O)[nH]2)CC1	?	i	?	?
O=c1n(-c2ccncc2)nc2n1CCN([S+](=O)([O-])c1cccs1)C2	-27.5%	i	-17.5%	0.7%
Cc1ccc(C2Cn3nnc(C(=O)N4CCC(C(=O)NCc5cc(F)ccc5F)CC4)c3CO2)cc1 (stereo not given)	-21.3%	35.5µM*	-13.1%	-2.3%
CC(=O)N1CCNc2cc(-c3ccc(Oc4ccccc4)cc3)ncc2C1	70.8µM*	20µM*	?	-18.9%[70.6 µM]
CN(Cc1ccc(F)cc1)C(=O)Cc1ccccn1	-4.2%[172 µM]	i	1.1%[138 µM]	10.4%[70.6 µM]
O=C(NCc1nnc2ccc(-c3ccccc3)nn12)c1cc(F)ccc1Cl	39.8µM*	i	?	1.7%
O=C(NCc1ccc(C(F)(F)F)cc1)C1CCCN(Cc2cccc(-c3cccs3)c2)C1 (stereo not given)	?	.	11.2µM*	.
COc1ccc(Nc2ccnc(N3CCCC(C(=O)NC4CCCC4)C3)n2)cc1 (stereo not given)	?	.	39.8µM*	.
COCCNc1nc(-c2c(C)noc2C)cc2cc(C(C)C)oc12	70.8µM*	i	?	1.7%[70.6 µM]
N#Cc1cccc(C(=O)NC2CCN(c3cc(-c4ccc(F)cc4)[nH]n3)C2)c1 (stereo not given)	44.7µM*	i	?	-11.3%
O=C(C1CCCN1C(=O)c1ccc(Cl)nc1)N1CCC(N2Cc3ccccc3C2=O)CC1 (stereo not given)	i	.	-3.6%	.
COc1ccc(Nc2ccnc(N3CCCC(C(=O)N4CCN(C(C)=O)CC4)C3)n2)cc1 (stereo not given)	-14.5%	.	?	.
SMILES	HEK293 tox	Luciferase inh	NIH3T3 tox	hNpr1 antagonist
CC(C)NS(=O)(=O)c1ccc2c(c1)nc(-c1ccc(-c3ccn[nH]3)o1)n2C(C)C	?	i	?	-16.8%
CC(C)NS(=O)(=O)c1ccc2c(c1)nc(-c1cc(C(C)(C)C)[nH]n1)n2C(C)C	44.7µM*	i	?	-1.3%
Cc1cc2nc(CO[C@H]3CN(Cc4ccc(C(=O)O)cc4)C[C@H]3F)[nH]c2cc1C	-8.1%[172 µM]	22.4µM*	-1.4%[174 µM]	-2.6%[70.6 µM]
Cc1ccncc1C(=O)N1CCCC(c2nc(-c3cccnc3)no2)CCNC(=O)CC1 (stereo not given)	i	i	i	-3.1%
Cc1ccc(NC(=O)N2C[C@@H](Oc3cccnc3)C[C@H]2C(=O)N2CCCC2)cc1C	-0.6%	i	?	0.1%
CC(C)c1ccc(C(C)NC(=O)CN2CCCc3nc(-c4ccccc4)ncc3C2=O)cc1 (stereo not given)	?	i	-12.8%	-16.2%
Cc1noc([C@@H]2C[C@H](NC(=O)Nc3cccc(F)c3)CN2C)n1	-20.3%[172 µM]	i	?	3.1%[70.6 µM]
CC(=O)N1CCC2(CC1)CN(C(=O)CN(C)C)Cc1ccccc1O2	i	.	4.9%	.
Cc1ccc(NC(=O)C2CCN(C(=O)c3ncn4c3COC(c3ccc(F)cc3)C4)CC2)c(Cl)c1 (stereo not given)	0.3%	25.1µM*	0.3%	-24.5%
COc1ccccc1N1CCN([C@H]2[C@@H]3OC[C@@H](O3)[C@@H](N(CC3CC3)CC3CC3)[C@@H]2O)CC1	-19.2%	i	-24.6%	0.6%
Fc1ccc(-c2cnc([C@@H]3COCCN3Cc3ccncc3)[nH]2)cc1	-5.5%[172 µM]	i	?	-3.4%[70.6 µM]
Cc1nnc(CN2CCOc3c(O)cc(-c4ccccc4C)cc3C2)s1	?	i	?	-1.2%
c1ccc2c(CN3CCC[C@H]3c3nc(-c4ccc(OC5CCCCC5)nc4)no3)c[nH]c2c1	35.5µM*	i	31.6µM*	-29.2%
CCOC(=O)C1CCCN(C(=O)c2ccc3oc(-c4ccc(OC)nc4)nc3c2)C1 (stereo not given)	?	.	-10.7%[138 µM]	.
COc1ccc(NC(=O)Cn2c(-c3ccc(Cl)cc3)nc(C)cc2=O)cc1OC	?	i	-12.0%	0.4%
COc1ccc(-c2cc(C[C@H]3CNCC[C@H]3CC(=O)NCc3ccc(OC)c(OC)c3)no2)cc1	-28.6%	i	?	0.6%
CN1CC(=O)N(C2CCCNC2)Cc2c1ncnc2N1CCOCC1 (stereo not given)	-20.9%	.	-23.1%	.
Clc1ccc(-c2cnc3n2C[C@H](CNCc2cccnc2)OC3)cc1	?	i	?	-12.1%[70.6 µM]
COc1ccc(C(=O)NC2CCN(C(=O)c3cc4c(=O)[nH]c(C)cn4n3)CC2)cc1	-25.6%	i	-7.7%	-3.3%
CC(C)C(=O)NC1CCN(C(=O)c2ccc(-c3cccs3)cc2)CC1	70.8µM*	.	?	.
O=C(NCCCc1ccccc1)c1n[nH]c2c1CN(C(=O)c1c(F)cccc1F)CC2	17.8µM*	i	?	0.0%
Cn1c(=O)n([C@@H]2CCN(C(=O)CCc3nc4ccccc4s3)C2)c2ncccc21	-12.5%	.	?	.
